Records with an inconclusive call do not appear. Unless noted, calls follow the shape of the dose curve; as a rule, active = well fitted curve in either direction with a large enough effect (not every such curve was filed as active); inconclusive = small, poorly fitted or top-dose-only effect, or another doubt; inactive = flat fitted curve, though single readings scatter.
Experiments:
[1] = AP1 Signaling Pathway (AID 357); details: ME-180 AP-1-bla reporter, EGF-induced, beta-lactamase ratio, 5 h; at 17.2 µM (top of the series) unless noted;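 also: ME-180 reporter cells stimulated with EGF at its EC50 level; % is scaled to controls: 0 for no effect and ±100 for the full control effect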
Summary of the method: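 Cells are seeded overnight, exposed to compound titrations and an EC50 level of EGF for 5 hours at 37 °C, then loaded with CCF4 dye for 2.5 hours. Beta-lactamase activity under the AP-1 element is read as a blue/green ratio.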

[2] = NFAT Signaling Pathway (AID 444); details: Jurkat NFAT-bla M1, carbachol, beta-lactamase ratio, 5 h; at 17.2 µM (top of the series) unless noted;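 also: carbachol stimulus at about its EC50 of 1 µM final; % is scaled to controls: 0 for no effect and ±100 for the full control effect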
Summary of the method: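 Jurkat cells with NFAT-driven β-lactamase reporter and co-expressed M1 receptor, stimulated with carbachol (final 1 uM, ~EC50), compound titration, 5 h at 37 °C. CCF4 loaded 1 h at RT; 460/530 nm ratio gave %activity and AC50.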

[3] = Stat Signaling Pathway (AID 446); details: ME-180 (cervical carcinoma) SIE beta-lactamase reporter, IL-6 stimulated, 5 h; at 17.2 µM (top of the series) unless noted;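 also: ME-180 cervical cancer cells given 40 pM IL-6 alongside compound; SIE-controlled beta-lactamase reporter measured as 460/530 nm FRET emission ratio; % is scaled to controls: 0 for no effect and ±100 for the full control effect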
Summary of the method: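 IL-6/STAT signaling read in ME-180 cells via an SIE beta-lactamase reporter. Stimulus was 40 pM IL-6 (its AC50) for 5 hrs, so both activation and inhibition register.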

[4] = molecular target: Glucocorticoid receptor (Homo sapiens) (UniProt P04150); experiment: GR-GFP Redistribution (AID 450;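 active = compounds whose dose series gives a full or clear partial fitted curve of increased nuclear translocation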; also: potency is read from the fitted curve at half-maximal effect)
Sequence of Glucocorticoid receptor (Homo sapiens) (P04150 whole entry, looked up): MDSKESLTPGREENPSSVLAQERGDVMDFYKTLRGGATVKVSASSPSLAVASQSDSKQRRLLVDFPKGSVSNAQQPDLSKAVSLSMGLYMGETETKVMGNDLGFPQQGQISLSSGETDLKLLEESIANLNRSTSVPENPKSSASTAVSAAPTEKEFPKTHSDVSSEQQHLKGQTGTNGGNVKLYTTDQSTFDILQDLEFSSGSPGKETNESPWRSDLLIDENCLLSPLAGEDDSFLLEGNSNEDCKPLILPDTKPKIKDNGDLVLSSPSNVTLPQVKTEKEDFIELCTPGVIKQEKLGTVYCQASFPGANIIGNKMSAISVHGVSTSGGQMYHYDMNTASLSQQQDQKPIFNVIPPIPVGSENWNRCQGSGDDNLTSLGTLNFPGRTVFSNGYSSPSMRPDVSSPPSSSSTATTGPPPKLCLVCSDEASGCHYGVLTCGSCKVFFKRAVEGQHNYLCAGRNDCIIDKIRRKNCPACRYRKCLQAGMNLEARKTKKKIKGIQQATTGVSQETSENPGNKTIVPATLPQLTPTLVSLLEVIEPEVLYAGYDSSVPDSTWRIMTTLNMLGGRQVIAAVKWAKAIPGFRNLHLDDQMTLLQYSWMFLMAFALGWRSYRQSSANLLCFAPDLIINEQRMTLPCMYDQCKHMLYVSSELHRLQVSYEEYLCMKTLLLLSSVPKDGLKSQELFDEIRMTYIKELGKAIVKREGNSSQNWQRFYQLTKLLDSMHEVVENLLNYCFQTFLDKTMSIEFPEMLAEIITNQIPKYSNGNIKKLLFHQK

Cc1cc(N2C(=O)C(=O)/C(=C(/O)c3ccccc3)C2c2cccs2)no1 (stereo unspecified)
inactive: activity change, negative = inhibition [1] -22.3% | activity change, negative = inhibition [2] 19% | activity, negative = inhibition [3] -21% | Potency [4] > 20.6 µM

CCOc1ccc(C2/C(=C(/O)c3ccc(OC)cc3)C(=O)C(=O)N2c2cc(C)on2)cc1OC (stereo unspecified)
inactive: activity change, negative = inhibition [1] -11.1% | activity change, negative = inhibition [2] -0.187% | activity, negative = inhibition [3] -9.83% | Potency [4] > 20.6 µM

O=C(O)c1ccc(COCC(F)(F)C(F)F)o1
inactive: activity change, negative = inhibition [1] 10.1% | activity change, negative = inhibition [2] 28.1% | activity, negative = inhibition [3] 2.03% | Potency [4] > 20.6 µM

CC(C)OC(=O)c1sc2nc3c(cc2c1N)C(=O)CCC3
inactive: activity change, negative = inhibition [1] -5.75% | activity change, negative = inhibition [2] 7.77% | activity, negative = inhibition [3] -1.01% | Potency [4] > 20.6 µM

O=C(OCCN1CCOCC1)c1ccc(OCCN2CCOCC2)cc1
inactive: activity change, negative = inhibition [1] 1.65% | activity change, negative = inhibition [2] -7.8% | activity, negative = inhibition [3] -3.54% | Potency [4] > 20.6 µM

CC1(C)Cc2c(sc3c2C(=O)N(c2ccccc2)C2=NCCCN23)CO1
inactive: activity change, negative = inhibition [1] 9.3% | activity change, negative = inhibition [2] -14.6% | activity, negative = inhibition [3] 5.74% | Potency [4] > 20.6 µM

COc1ccc(CSc2nnc(C)n2N)cc1Br
inactive: activity change, negative = inhibition [1] -1.02% | activity change, negative = inhibition [2] -3.73% | activity, negative = inhibition [3] 8.37% | Potency [4] > 20.6 µM

O=S(CCc1ccncc1)Cc1ccccc1 (stereo unspecified)
inactive: activity change, negative = inhibition [1] 9.28% | activity change, negative = inhibition [2] 26% | activity, negative = inhibition [3] 2.34% | Potency [4] > 20.6 µM

COC(=O)c1ccccc1OCc1cccc(C)n1
inactive: activity change, negative = inhibition [1] -1.62% | activity change, negative = inhibition [2] -4.22% | activity, negative = inhibition [3] -5.73% | Potency [4] > 20.6 µM

Cc1cc(OCC(=O)Nc2ccc3oc(-c4ccncc4)nc3c2)ccc1Cl
inactive: activity change, negative = inhibition [1] -4.67% | activity change, negative = inhibition [2] 16.6% | activity, negative = inhibition [3] 3.21% | Potency [4] > 20.6 µM

C=C1C2(C(=O)Nc3nccs3)CCC(C2)C1(C)C (stereo unspecified)
inactive: activity change, negative = inhibition [1] -7.92% | activity change, negative = inhibition [2] 25.1% | activity, negative = inhibition [3] -0.516% | Potency [4] > 20.6 µM

COC(=O)c1cc(Br)c(=O)n(-c2nccs2)c1
inactive: activity change, negative = inhibition [1] 1.9% | activity change, negative = inhibition [2] -2.48% | activity, negative = inhibition [3] 2.73% | Potency [4] > 20.6 µM

CN(C)C=C1C(=O)c2ccccc2C1=O
inactive: activity change, negative = inhibition [1] 6.29% | activity change, negative = inhibition [2] 3.97% | activity, negative = inhibition [3] 1.64% | Potency [4] > 20.6 µM

Cc1cc(C)cc(-n2c3nc4ccccc4nc3c3c(=O)n(Cc4ccco4)cnc32)c1
inactive: activity change, negative = inhibition [1] 8.24% | activity change, negative = inhibition [2] -18.2% | activity, negative = inhibition [3] -16.9% | Potency [4] > 20.6 µM

Cc1cc(N2CCN(C3CCCC3)CC2)n2c(nc3ccccc32)c1C#N
inactive: activity change, negative = inhibition [1] 17.3% | activity change, negative = inhibition [2] 19.5% | activity, negative = inhibition [3] 28.2% | Potency [4] > 20.6 µM

CCCc1cc(=O)oc2c(C)c(O)c(CN3CCCCC3)cc12
inactive: activity change, negative = inhibition [1] 6.18% | activity change, negative = inhibition [2] 19.5% | activity, negative = inhibition [3] 10.7% | Potency [4] > 20.6 µM

CC(C)C(C(=O)Nc1ncn[nH]1)N1C(=O)c2ccccc2C1=O (stereo unspecified)
inactive: activity change, negative = inhibition [1] 21.4% | activity change, negative = inhibition [2] -9.04% | activity, negative = inhibition [3] -1.14% | Potency [4] > 20.6 µM

CCCOc1ccc(/C(O)=C2/C(=O)C(=O)N(CCCN3CCOCC3)C2c2ccncc2)cc1 (stereo unspecified)
inactive: activity change, negative = inhibition [1] -5.76% | activity change, negative = inhibition [2] 16.4% | activity, negative = inhibition [3] 5.77% | Potency [4] > 20.6 µM

CC(C)Cc1nc(NCCN2CCOCC2)c(C#N)c2c1COC(C)(C)C2
inactive: activity change, negative = inhibition [1] -8.99% | activity change, negative = inhibition [2] -9.59% | activity, negative = inhibition [3] 19.2% | Potency [4] > 20.6 µM
